This note sets out measurements from PubChem BioAssay.

Each structure is given as a SMILES string. Values without a mark were called inactive. Calls of active or inactive are those of the source. Unless noted, no stated cut-off is given here; in the data, active means inhibition above about 30%; inactive means the rest.

Broadly, the inhibition is the relative decrease from the control value, in per cent.

The target of experiment [1] is Nuclear receptor coactivator 3 (Homo sapiens) (UniProt Q9Y6Q9). The experiment in a line: SRC3 coactivator transcriptional activity inhibitors, confirmation, cell-based, luminescence, quadruplicate (AID 588792;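 active means mean inhibition over 43.08%, the solvent-only control mean plus 3 SD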;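 further: 0% = DMSO treated cells and 100% = gossypol at 36 µM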). The conditions noted are these: HEK293 GAL4-SRC3 luciferase reporter, at 3.6 µM, active compounds read high. (In general: In a reporter assay the amount or activity of a reporter protein is the signal.)

For experiment [2], the system named is transactivating tegument protein VP16 (Human herpesvirus 1), Gal4-VP16 luciferase reporter. The experiment in a line: VP16 transactivation inhibitors, counter-screen for SRC3 inhibitor project, cell-based, luminescence, high throughput (AID 588794). The conditions noted are these: mammalian cells, VP16-driven luciferase reporter luminescence; at 3.6 µM; active compounds read high. (The purpose of a counterscreen is to sort out artefacts and off-target activity.)

Nuclear receptor coactivator 3 (Homo sapiens), sequence (Q9Y6Q9 whole entry, looked up, the tested form may be a part): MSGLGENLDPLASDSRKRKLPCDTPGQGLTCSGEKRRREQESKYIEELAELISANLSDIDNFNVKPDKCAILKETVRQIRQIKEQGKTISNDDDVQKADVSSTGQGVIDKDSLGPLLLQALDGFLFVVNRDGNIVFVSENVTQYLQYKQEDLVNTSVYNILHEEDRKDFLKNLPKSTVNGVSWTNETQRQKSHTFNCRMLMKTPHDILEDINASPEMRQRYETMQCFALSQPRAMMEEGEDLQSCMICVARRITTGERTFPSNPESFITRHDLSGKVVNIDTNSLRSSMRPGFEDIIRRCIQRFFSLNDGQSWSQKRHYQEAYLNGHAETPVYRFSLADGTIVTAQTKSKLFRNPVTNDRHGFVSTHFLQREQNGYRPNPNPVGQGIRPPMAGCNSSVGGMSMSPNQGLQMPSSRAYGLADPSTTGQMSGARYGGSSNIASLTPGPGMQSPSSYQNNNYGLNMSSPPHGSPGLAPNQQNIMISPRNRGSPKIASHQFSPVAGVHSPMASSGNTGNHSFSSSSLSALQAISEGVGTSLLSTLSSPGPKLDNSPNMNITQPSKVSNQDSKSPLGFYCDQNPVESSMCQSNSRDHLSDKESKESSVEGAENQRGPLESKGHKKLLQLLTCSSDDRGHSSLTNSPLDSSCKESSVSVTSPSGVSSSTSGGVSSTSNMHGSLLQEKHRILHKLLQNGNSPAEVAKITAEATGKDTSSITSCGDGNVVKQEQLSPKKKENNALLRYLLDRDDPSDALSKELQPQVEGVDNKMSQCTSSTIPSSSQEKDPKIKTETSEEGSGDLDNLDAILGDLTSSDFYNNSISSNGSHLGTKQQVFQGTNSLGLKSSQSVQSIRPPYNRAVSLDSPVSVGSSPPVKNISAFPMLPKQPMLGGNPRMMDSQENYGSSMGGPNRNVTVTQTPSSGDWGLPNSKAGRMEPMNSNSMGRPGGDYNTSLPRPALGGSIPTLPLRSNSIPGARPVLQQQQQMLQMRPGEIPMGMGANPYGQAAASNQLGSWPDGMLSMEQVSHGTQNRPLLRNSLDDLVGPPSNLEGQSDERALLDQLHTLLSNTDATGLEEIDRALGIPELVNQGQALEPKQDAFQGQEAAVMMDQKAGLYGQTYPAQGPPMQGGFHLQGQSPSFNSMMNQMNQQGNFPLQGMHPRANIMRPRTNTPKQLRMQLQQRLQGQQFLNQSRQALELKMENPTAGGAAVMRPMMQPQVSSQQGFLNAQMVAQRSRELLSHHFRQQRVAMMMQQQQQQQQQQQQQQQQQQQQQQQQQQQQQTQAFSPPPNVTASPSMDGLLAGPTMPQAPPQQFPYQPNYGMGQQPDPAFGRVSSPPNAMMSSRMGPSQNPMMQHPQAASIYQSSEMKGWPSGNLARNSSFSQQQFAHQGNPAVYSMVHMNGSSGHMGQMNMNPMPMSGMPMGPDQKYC

For the molecule `COC(=O)c1cc(S(=O)(=O)NCCc2ccc(Cl)cc2)c[nH]1`, the inhibition is 29.2% in experiment [1] and 18.4% in experiment [2].

For `Cc1ccc(-c2c[n+]3c(n2-c2ccccc2)SCC3)cc1`, the figures for the inhibition in experiment [1] and in experiment [2] were 8.17% and 24.7%, respectively.

As for `CO[C@@]12[C@@H]3N[C@@H]3CN1C1=C(C(=O)C(N)=C(C)C1=O)[C@@H]2COC(N)=O`, the inhibition in experiment [1] is 35.1%; in experiment [2], 22%.

On to `O=C(CCN1CCOCC1)N/N=C/c1cc(Br)cc(Br)c1O`, for which the values for the inhibition in experiment [1] and in experiment [2] were 13.6% and 7.46%, respectively.

For `CCc1ccc2nc3nc(C)cc(C)c3c(N)c2c1`, the inhibition is 20.2% in experiment [1] and 32.7% (active) in experiment [2].

For `CCOC(=O)N1CCC2(CC1)C(C#N)=C(N)Oc1n[nH]c(CSc3ccc(C)cc3)c12`, the inhibition is 2.57% in experiment [1] and -6.53% in experiment [2].

Turning to `Nc1nc(NCc2ccco2)nc(N2CCCCCC2)c1[N+](=O)[O-]`, the inhibition is -0.71% in experiment [1] and 18% in experiment [2].

Take `CC(=O)Nc1ccc(S(=O)(=O)NCCSCc2ccccc2Cl)cc1`: the inhibition in experiment [1] was 12.3%; in experiment [2] it was 17.1%.

Turning to `CC(=O)c1c(C)[nH]c(C(=O)OCC(=O)Nc2c(C)cccc2C)c1C`, the inhibition in experiment [1] was 16.8%; in experiment [2] it was 13.5%.

For `COc1ccccc1NC(=O)Nc1nnc(Cc2ccc(F)cc2)s1`, the inhibition in experiment [1] is 3.85%; in experiment [2], 9.25%.

Consider `CCCN1CCN(C2CCCCC2NS(=O)(=O)c2ccccc2)CC1` (stereo unspecified), for which the inhibition in experiment [1] is -7.15%; in experiment [2], -2.22%.

For `CCc1ccc(NC(=O)c2cnc(N3CCN(c4ccccn4)CC3)c3ccccc23)cc1`, the inhibition in experiment [1] was 18.1%; in experiment [2], 42% (active).

`COC(=O)c1ccc(S(=O)(=O)NCc2ccc(S(N)(=O)=O)cc2)o1`: the inhibition was -5.84% in experiment [1] and -6.55% in experiment [2].

For the molecule `Cc1ccc(S(=O)(=O)C(C#N)c2nc3ccccc3nc2N2CCN(C)CC2)cc1` (stereo unspecified), the figures for the inhibition in experiment [1] and in experiment [2] were 19.1% and -2.04%, respectively.

For the molecule `CN(C)CCCOc1ccc2c(c1)Sc1ccccc1CC2=O`, the values for the inhibition in experiment [1] and in experiment [2] were -10.4% and -4.19%, respectively.

Consider `CCCCCCCNC(=O)C1(CC2CC(c3ccc(Cl)cc3)=NO2)CCN(C(=O)c2cc(OCC)c(OCC)c(OCC)c2)CC1` (stereo unspecified), for which the inhibition in experiment [1] was 20.9%; in experiment [2] it was 0.73%.

As for `NC(=S)Nc1cc(Cl)cc(Cl)c1`, the inhibition in experiment [1] was 23.7%; in experiment [2], 20.4%.

Turning to `Cc1ccc(S(=O)(=O)CCC(=O)N2CCN(c3ccc(Cl)cc3)CC2)cc1`, the inhibition was -1.83% in experiment [1] and 2.47% in experiment [2].

Turning to `Cn1ncc2c(O/N=C(\N)c3ccc(C(F)(F)F)cc3)ncnc21`, the results for the inhibition in experiment [1] and in experiment [2] were -12.9% and 1.06%, respectively.

With `O=C(NCc1ccccc1)c1c(Cl)nc(Cl)c(Cl)c1Cl`, the inhibition in experiment [1] was 42.1%; in experiment [2], 21.9%.

Take `COc1ccc(NC(=O)c2cc(C3CC3)nc3c2cnn3C(C)C)cc1OC`: the inhibition in experiment [1] was -12.8%; in experiment [2], -3.62%.

In the case of `Cn1c(N)c(C(=O)COC(=O)C2CC(=O)N(Cc3ccccc3)C2)c(=O)n(C)c1=O` (stereo unspecified), the inhibition in experiment [1] is -0.18%; in experiment [2] it was -2.93%.

For `c1ccc2c(c1)Nc1ccncc1S2`, the results for the inhibition in experiment [1] and in experiment [2] were 31.2% and 16.4%, respectively.

On to `CCc1ccc(/C=C/c2c([N+](=O)[O-])c(=O)n(C)c(=O)n2C)cc1`, for which the inhibition in experiment [1] was 39.7%; in experiment [2], 41.3% (active).

In the case of `O=C(c1ccccc1)N1CCN(Cc2c[nH]c3ccccc23)CC1`, the inhibition in experiment [1] is 8.59%; in experiment [2], -3.11%.

In the case of `CCCCC(O)(CCCC)C(=O)NN(C(=O)OCC)c1ccccc1`, the inhibition in experiment [1] was 11.9%; in experiment [2], 14.8%.

In the case of `C=C(C(=O)c1ccccc1)C(CC(=O)c1ccccc1)c1ccccc1` (stereo unspecified), the inhibition was 25.9% in experiment [1] and 41.1% (active) in experiment [2].

On to `CCN1CCN(c2cc(C)c3cc(NC(=S)N4CCCC(C)C4)ccc3n2)CC1` (stereo unspecified), for which the figures for the inhibition in experiment [1] and in experiment [2] were 45.3% (active) and 31.4% (active), respectively.

With `CN1C(=O)C2(C(C#N)=C(N)N(c3cc(Cl)cc(Cl)c3)C3=C2C(=O)CCC3)c2ccccc21` (stereo unspecified), the inhibition in experiment [1] was 30.9%; in experiment [2], 27.9%.

In the case of `S=c1[nH]nc(C2CCCCC2)n1/N=C/c1ccco1`, the values for the inhibition in experiment [1] and in experiment [2] were -2.38% and -11.2%, respectively.

Regarding `COc1ccccc1OCC(=O)N/N=C/c1c(O)ccc2ccccc12`, the inhibition is 12.8% in experiment [1] and 22.8% in experiment [2].

For `COc1ccccc1N(CC(=O)N/N=C/c1c(O)ccc2ccccc12)S(C)(=O)=O`, the results for the inhibition in experiment [1] and in experiment [2] were 34.2% and 41.2% (active), respectively.

As to `NC(=O)CC(NC(=O)c1cccc(Br)c1)c1ccc(NC2CCN(Cc3ccccc3)CC2)c([N+](=O)[O-])c1` (stereo unspecified), the inhibition is -3.11% in experiment [1] and -4.06% in experiment [2].
